In the library only some 19% were active in any assay of this set; here they are far more common.
TDP1 cell CPT – DT40-hTDP1 cell growth loss with CPT; chicken DT40 Tdp1-/-;hTDP1 cells + 20 nM CPT, ATP luminescence, 48 h; Potency, µM (series often up to 46.2 µM), without a hit: at the highest dose activity change, negative = growth inhibition, hits mostly inhibitors; actives 12% (n = 420,000); also: nearly all actives have a fitted effect of over 55% in size
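Chicken DT40 Tdp1-/- cells stably complemented with human TDP1 were seeded at 400 cells/well in medium containing 20 nM camptothecin, exposed to pin-transferred compounds, and grown at 37 °C for at least 48 hr. Viability was read as ATP luminescence.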
KB-3-1 tox – kills parental KB-3-1 adenocarcinoma cells; AID 1347075; KB-3-1 viability, CellTiter-Glo ATP luminescence, 72 h; actives 1.4% (n = 400,000); Potency, µM (top dose mostly 46.1 µM), most hits filed as cytotoxic; also: nearly all actives have a fitted effect of over 60% in size
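Luminescent ATP read-out (CellTiter-Glo) measures survival of drug-naive KB-3-1 cells after 72 h compound exposure at 37 °C. Titration series was screened from lowest to highest concentration, with DMSO vehicle plates as background controls.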
HT1080NT lethal – kills 2HG-producing HT-1080-NT fibrosarcoma cells; HT-1080-NT fibrosarcoma viability, CellTiter-Glo ATP luminescence, 48 h; Potency, µM (titrated, usually from 46.1 µM), for the others: at the highest dose activity, negative = less viability, hits mostly cytotoxic; actives 1.6% (n = 360,000); AID 686970;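 also: NT is the 2HG producing partner of a matched IDH1 knockdown line; 0% = DMSO-treated cells and -100% = media-only wells without cells; nearly all actives have a fitted effect of over 55% in size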
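Toxicity toward the 2HG-producing NT line was scored as %Activity, normalised to DMSO and no-cell wells, from CellTiter-Glo luminescence after 48 hours' treatment.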
DT40 TDP1 no CPT – qHTS for Inhibitors of human tyrosyl-DNA phosphodiesterase 1 (TDP1): qHTS in cells in absence of CPT | DT40 Tdp1-/- hTDP1 cells, no CPT, ATP luminescence, 48 h | Potency, µM (doses to about 46.2 µM), without a hit: at the highest dose activity change, negative = growth inhibition, actives largely listed as inhibitors | actives 15% (n = 420,000) | AID 686978, 2013; also: nearly all actives have a fitted effect of over 55% in size
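Luminescent ATP content (CellTiter-Glo) served as the growth readout. Knockout chicken DT40 cells expressing human TDP1 were exposed to compounds without camptothecin for a minimum 48 hr at 37 °C.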
HT1080 IDH1KD tx – HT-1080 IDH1 knockdown cell toxicity (counter line). HT-1080 IDH1 knockdown viability, ATP luminescence, 48 h. AID 686971. actives 2% (n = 360,000). Potency, µM (titrated, usually from 46.1 µM), without a hit: at the top dose activity, negative = toxicity, actives largely listed as cytotoxic;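 also: 0% = DMSO wells and -100% = cell-free medium wells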
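Knockdown cells (IDH1KD HT-1080) received compounds 2 h after plating at 750 cells/well and were kept 48 h at 37 °C in 5% FBS RPMI. A CellTiter-Glo luminescence read gave % activity for curve fitting.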
KB-V1 MDR tox – KB-V1 MDR subline cytotoxicity; AID 1347076; Potency, µM (highest dose often 46.1 µM), hits mostly cytotoxic; actives 3.4% (n = 400,000); KB-V1 MDR cells viability, CellTiter-Glo, 72 h; also: nearly all actives have a fitted effect of over 60% in size
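KB-V1 cells (P-gp-expressing MDR subline of KB-3-1) in phenol-red-free DMEM with 10% FBS were exposed to library compounds over a concentration series for 72 h at 37 degrees C. Viability read by CellTiter-Glo luminescence; concentration-effect curves fitted after normalization.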
* marks the source's active call; other numbers are inactive results; i = inactive; ? = inconclusive; . = no result given; ! = not confirmed by another sample. Calls follow the shape of the dose curve; as a rule, active = well fitted curve in the direction sought with a large enough effect; inconclusive = small, poorly fitted or top-dose-only effect, or another doubt; inactive = no such curve, though single readings can be large; an effect the other way counts as inactive or inconclusive. Unless noted, % is scaled to controls: 0 for no effect and ±100 for the full control effect; potency is read from the fitted curve at half-maximal effect.

SMILES | TDP1 cell CPT | KB-3-1 tox | HT1080NT lethal | DT40 TDP1 no CPT | HT1080 IDH1KD tx | KB-V1 MDR tox
COc1cc2c(cc1OC)/C(=C/C(=O)OCc1ccccc1)OC2 | -25.8% | i | -18.4% | -22.0% | -9.2% | ?
Cc1cccc(NC(=S)N2CCC(C(N)=O)(N3CCCCC3)CC2)c1C | 4.4% | i | 0.5% | 1.5% | 11.8% | i
CC(C(=O)Nc1cccnc1)n1cc([N+](=O)[O-])cn1 (centres undefined) | -1.2% | i | 17.3% | 0.5% | 3.9% | i
O=C(CCl)Nc1ccc2c(c1)OCO2 | 13µM* | 14.6µM* | 9.2µM* | ? | 18.4µM* | ?
CCc1ccc(NC(=S)N(Cc2cccnc2)Cc2ccco2)cc1 | ? | i | -6.0% | 18.4µM* | 2.1% | ?
Cc1ccc(NC(c2cccc(Cl)c2)c2nnc(-c3ccccc3)o2)cc1F (centres undefined) | ? | i | . | ? | . | ?
N#C/C(=C\c1ccc(Sc2nc3ccccc3[nH]2)o1)c1ccccc1 | ? | i | ? | 18.4µM* | ? | i
CSc1nc2ccccc2n1CC(=O)Nc1cc(C(F)(F)F)ccc1N1CCOCC1 | 20.6µM* | i | -22.2% | 16.4µM* | -24.7% | ?
COc1ccc(-c2c(C)nc3c(-c4ccccn4)cnn3c2N)cc1 | ? | i | -18.8% | 18.4µM* | -13.9% | i
CN1C(=O)[C@H]2[C@@H](c3ccc(C(F)(F)F)cc3)N[C@]3(CCCN(Cc4ccc(C(F)(F)F)cc4)C3=O)[C@H]2C1=O | 23.1µM* | i | -13.4% | 18.4µM* | -19.5% | i
Cc1cccc(-c2ccc3[nH]c4c(c3c2)CCN2C[C@@H]([C@H](C)OC(=O)Nc3ccccc3C)[C@@H](N(C)C(=O)Nc3ccccc3C)C[C@@H]42)c1 | ? | ? | ? | 25.9µM* | ? | i
CCN(CC(=O)Nc1c(F)cccc1F)C(=O)c1cc(S(=O)(=O)N2CCOCC2)ccc1N1CCCC1 | 13.8% | i | 16.4% | -2.5% | -1.1% | i
O=S1(=O)CC(N2CCCCC2)CN1Cc1ccc(F)cc1 (centres undefined) | -1.7% | i | 18.2% | -16.9% | 22.9% | i
O=C(CCCSc1ccccc1)Nc1ccc(Cl)c(S(=O)(=O)N2CCOCC2)c1 | 16.4µM* | ? | 0.7% | 18.4µM* | -18.4% | 2.59µM*
CCCCn1c(SCC(=O)Nc2nnc(CC)s2)nc2ccccc2c1=O | -2.6% | i | 2.6% | 2.1% | 2.7% | ?
CC(C)NCC(O)COc1cccc2ccccc12 (centres undefined) | 16.4µM*! | i | . | 16.4µM*! | . | i
N=c1c(S(=O)(=O)c2ccc(Cl)cc2)cc2c(=O)n3ccccc3nc2n1CCN1CCOCC1 | 2.2% | i | 11.7% | -9.8% | 1.8% | 13µM*
Cc1ccc(C(=O)COC(=O)c2cccc(NC(=O)c3ccc(Cl)cc3Cl)c2)cc1 | ? | i | . | ? | . | ?
CC(C)CN1CCC(CN2CCNC(=O)C2=O)CC1 | 8.4% | i | -0.2% | -7.3% | 3.0% | i

Screening data from PubChem BioAssay.
